Test results taken from PubChem BioAssay AID504408 (Broad Institute, 2011).
Out of some 300,000 compounds screened, about 5,200 (1.7%) were called active. The sample holds actives, similar compounds and a random draw of the others, so the mix is not that of the screen. Unmarked numbers belong to inactive results.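 The calls were made as follows: active = mean replicate activation of at least 50% with a set share of replicates each reaching 50%; inconclusive = only one of those two conditions met; inactive = mean below 50% and too few replicates reaching it.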

assay: HSF-1 activators, primary screen, NIH3T3-HGL cells, MG132 stress, luminescence, single point (AID 504408); details: NIH3T3-HGL HSF-1 luciferase reporter, MG132, 8 h; at 9 µM; stronger effect = higher value; 100% = twice DMSO control signal;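 also: 0% = median of the neutral control wells and 100% = twice that signal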

SMILES | activation
CC(=O)Nc1ccc(Nc2nc3c(S(=O)(=O)c4ccc(C)c(C)c4)nnn3c3ccccc23)cc1 | 74.4% (active)
CC(=O)Nc1ccc(C(=O)Nc2cccc(S(=O)(=O)NC3=NCCC3)c2)cc1 | -9.72%
Cc1cc(N/C=C\C(=O)c2ccc(Cl)c(Cl)c2)no1 | 54.6% (active)
Cc1ccccc1NC(=O)N1CCCC1C(=O)NCc1ccccc1 (configuration not stated) | -14.4%
Cc1cc(OCC(=O)N(C)c2c(N)n(Cc3ccccc3)c(=O)[nH]c2=O)c(C(C)C)cc1Cl | -0.115%
COc1cccc(CC(=O)Nc2nc(-c3ccc(OC)c(OC)c3)cs2)c1 | 3.91%
Cc1ccc(S(=O)(=O)N(C)C)cc1NC(=O)COC(=O)C1COc2ccccc2O1 (configuration not stated) | -5.78%
CCN(Cc1ccccc1)S(=O)(=O)c1cc2c3c(c1)CCN3C(=O)CC2 | 23.7%
COc1ccccc1N1N=C(c2cccs2)CC1c1ccccc1 (configuration not stated) | 9.62%
O=C(Nc1ncccc1O)c1ccc(S(=O)(=O)N2CCCC2)cc1 | 2.49%
COc1ccc2nc(SCc3ccccc3)nc(C)c2c1 | 68.9% (active)
O=C(Nc1ccccc1)OCc1cn(-c2ccc(Cl)cc2)nn1 | -2.71%
Cc1csc(NC(=O)c2ccc(C)s2)n1 | -3.76%
Cc1cccc(C)c1OCCN1CCOCC1 | 3.56%
O=C(CCNC(=O)c1ccc(Br)cc1)Nc1cccc(S(=O)(=O)N2CCCCC2)c1 | 23.3%
Cc1nn(C)c(C)c1NS(=O)(=O)c1ccc(OC(F)(F)F)cc1 | 0.0449%
CCOc1ncccc1C(=O)NNC(=O)c1cccc(S(=O)(=O)Nc2ccccc2OC)c1 | -1.67%
CC1CCC(NC(=O)C2c3ccccc3C(=O)N2Cc2ccc3c(c2)OCO3)CC1 (configuration not stated) | -8.55%
COc1ccc(S(=O)(=O)NCC(c2ccc(C)cc2)N2CCN(C)CC2)cc1OC (configuration not stated) | 5.43%

SMILES | activation
OCCN1CCN(C(=S)c2ccc(-c3ccccc3)cc2)CC1 | -5.27%
CC(=O)CC(CC(=O)NC1CCCCC1)c1ccccc1 (configuration not stated) | -2.27%
CCS(=O)(=O)c1ccc(-c2cccc(NC(=O)c3ccc(Br)o3)c2)nn1 | -23.4%
CCOC(=O)c1c(Cc2ccc(Cl)cc2)c[nH]c1C | 87.7% (active)
Cn1c(CCN2CCCCCC2)nc2cc(NC(=O)Nc3ccccc3)ccc21 | 276% (active)
CCN1C(=O)[C@@H]2[C@@H](c3ccc(-c4ccccc4)cc3)N3CCCC[C@@]3(C(=O)OC)[C@@H]2C1=O | 16.1%
Brc1ccc2nc(N3CCCC3)sc2c1 | 68.3% (active)
Cc1cccn2c(=O)nc(SCC(=O)NCc3ccccc3Cl)nc12 | 0.293%
COCn1c(COc2ccccc2)nc2ccccc21 | 23.9%
COc1ccc(S(=O)(=O)N2CCCCC2)cc1NC(=O)C1CC(=O)N(c2ccc3c(c2)OCCO3)C1 (configuration not stated) | 1.34%
COc1cc(C2C(C(=O)c3cccs3)=C(O)C(=O)N2CCN2CCOCC2)ccc1OCCC(C)C (configuration not stated) | -4.43%
Cc1onc(-c2ccccc2Cl)c1C(=O)N(Cc1ccc(N(C)C)cc1)C(C)C | 8.27%
COc1ccc(C2=NN(C(=O)CSc3nc(=O)n4ccc(C)cc4n3)C(c3ccc(C)cc3)C2)cc1 (configuration not stated) | 9.37%
Cc1nc(-c2ccc(F)cc2)c(CC(=O)Nc2cc(S(=O)(=O)N3CCCCC3)ccc2C)s1 | 44.2%
O=C(COC(=O)Cc1ccccc1F)NNC(=O)c1ccc(Cl)cc1 | -9.93%
Cc1ccc(C(=O)C(C)OC(=O)Cc2n[nH]c(=O)c3ccccc23)cc1C (configuration not stated) | -0.0365%
COc1ccc(C2=NOC(Cn3nc(C(=O)NCc4ccc5c(c4)OCO5)cc3-c3ccccc3)C2)cc1 (configuration not stated) | 7.07%
COc1ccc2c(c1)C(=O)Nc1cc(Cl)ccc1N2 | 12.2%
CCOC(=O)C1=C(C)N=c2s/c(=C\C(=O)OC)c(=O)n2C1c1ccc(OC)cc1 (configuration not stated) | 61.6% (active)

SMILES | activation
COc1ccccc1CCC(=O)OCC(=O)N1CCN(S(=O)(=O)c2ccc(C)cc2C)CC1 | 25.7%
COCCOC(=O)C1=C(C)N=c2s/c(=C\c3cccs3)c(=O)n2C1c1cccs1 (configuration not stated) | 20%
O=C1c2ccccc2NC(c2ccc(-c3cccc(Cl)c3)o2)N1O (configuration not stated) | 76.4% (active)
CN(/N=C/c1ccccc1)C(=S)c1ccccc1 | 9.01%
CCOc1ccc(CCNC(=O)COC(=O)c2c(OC)cccc2OC)cc1OCC | -2.88%
c1c2c(cc3sc(N4CCCCC4)nc13)OCCO2 | -56.8%
Cc1cc(O)c(Sc2ccccc2)c(=O)o1 | -2.42%
COc1ccccc1C(=O)NCCC(=O)NC(C)CCc1ccccc1 (configuration not stated) | 0.822%
CC(C)OC(=O)c1ccc(COc2ccc3ccc(=O)oc3c2)o1 | 65.7% (active)
CCN(CC)S(=O)(=O)c1ccc(-c2cn3ccc(C)cc3n2)cc1 | 58.1% (active)
Cc1sc2ncnc(N3CCC(C(=O)Nc4nc5ccc(Cl)cc5s4)CC3)c2c1C | 8.18%
Cc1cccc(C)c1OCC(=O)NC(Cc1c[nH]c2ccccc12)C(=O)O (configuration not stated) | 0.58%
COc1ccccc1C(=O)NCCC(=O)NN1C(=O)NC2(CCCCC2)C1=O | -5.35%
O=C(NCCc1ccccc1)c1ccc2c(c1)N(Cc1ccccc1)CCS2 | 82.5% (active)
Cc1cc(Br)ccc1NC(=O)CN(C)C(=O)CN1C(=O)NC2(CCCC2)C1=O | 6.32%
OCc1ccc(-c2ccccc2)c(-c2ccccc2)c1 | -0.0415%
COC(=O)c1ccc(COc2ccc(C#N)cc2)o1 | 10.5%
Cc1ccc(NC(=O)c2cnc(SCC(=O)NCC3CCCO3)n(C)c2=O)cc1 (configuration not stated) | 7.91%
CCC(C)N(C(=O)Cn1nc(C)c([N+](=O)[O-])c1C)C1CCS(=O)(=O)C1 (configuration not stated) | -1.43%
